Compound activity as filed in PubChem.
CCHFV vOTU inh: CCHFV vOTU protease inhibition; Pep-AMC fluorescence; inhibition, % at 11.5 µM; actives 0.55% (n = 370,000); note: 0% = vehicle wells with enzyme and 100% = no enzyme wells
Vc quorum ag-1: induces V. cholerae light production without autoinducers | actives 0.16% (n = 350,000) | activation, % at 18.7 µM | V. cholerae BH1578 lux reporter, luminescence, 6 h | AID 588436; in the data active = activation mostly above about 9.7%, no sharp cut-off
Mtb FBA inh: inhibitors of M. tuberculosis fructose-bisphosphate aldolase; inhibition, % at 1 µM; purified M. tuberculosis FBA, fluorescence read-out; actives 2.3% (n = 360,000); P9WQA3; AID 588726; in the data active = inhibition above about 27%;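 note: 0% = vehicle and 100% = reference inhibitor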
Target sequence (P9WQA3 whole entry, looked up): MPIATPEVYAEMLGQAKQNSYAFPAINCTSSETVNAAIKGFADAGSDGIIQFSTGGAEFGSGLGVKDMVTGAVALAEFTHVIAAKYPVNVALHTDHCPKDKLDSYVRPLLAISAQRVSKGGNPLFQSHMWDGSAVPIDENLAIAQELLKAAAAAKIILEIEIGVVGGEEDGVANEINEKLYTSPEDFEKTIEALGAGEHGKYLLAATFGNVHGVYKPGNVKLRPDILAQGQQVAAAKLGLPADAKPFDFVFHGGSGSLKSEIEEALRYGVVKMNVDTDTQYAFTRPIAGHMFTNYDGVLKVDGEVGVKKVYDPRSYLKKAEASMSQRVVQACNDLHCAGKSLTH
GDH-TPI counter: inhibits GDH-TPI coupling enzymes, artifact for Mtb FBA screen; inhibition, % at 4.8 µM; actives 1.2% (n = 360,000); GDH-TPI coupled enzyme counterscreen, NADH absorbance;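 note: 0% = DMSO wells and 100% = wells lacking the enzyme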
Vc quorum ag-2: quorum light induction in BH1578 reporter strain; shares compounds with Vc quorum ag-1; V. cholerae BH1578 lux reporter, luminescence, 6 h; activation, % at 50 µM; 620 tested, under 10 active; AID 602243; call rule not given here
The depositor's hits bear a star; i = inactive; . = no result shown; + = active, no number. Only some compounds are listed: those with a hit (about 3.9% of all), similar ones and a draw of the others. Cut-off read from the data, not from the text of the source, unless noted: active = inhibition above about 30%; inactive = the rest.

SMILES | CCHFV vOTU inh | Vc quorum ag-1 | Mtb FBA inh | GDH-TPI counter | Vc quorum ag-2
COc1ccc(CC(=O)N2CCC(Nc3nc4ccccc4n3Cc3ccc(F)cc3)CC2)cc1 | 28 | 15* | -2 | -4 | 0
NS(=O)(=O)c1ccc(CCNC(=O)C2COc3ccccc3O2)cc1 (stereo not drawn) | 1 | i | 0 | 3 | .
O=C(c1ccc(N2CCN(C(=O)c3cccc(F)c3)CC2)cc1)c1cccc(F)c1 | 5 | -1 | -1 | 31* | .
Cc1ccc2occ(C(c3nnnn3Cc3ccccc3)N3CCOCC3)c(=O)c2c1 (stereo not drawn) | -3 | 25* | 2 | -9 | 1
CCOC(=O)c1ccc(NC(=O)Nc2ccccn2)cc1 | 9 | 0 | 1 | 5 | .
CN(C)c1nc(N)ncc1-c1ccc(Oc2ccccc2)cc1 | -9 | 53* | 3 | -2 | 7
Cc1cccc2cc(C#N)c(N3CCN(C)CC3)nc12 | -12 | -8 | 5 | -8 | .
CCc1cccc2c(C(=O)COC(=O)/C=C/c3ccc(O)c(OC)c3)c[nH]c12 | 4 | i | 1 | 16 | .
Cc1cc(C)cc(OC(=O)c2cccnc2)c1 | -127 | 32* | 2 | 3 | 0
CCn1c(CC(=O)Nc2ccc(C)cc2)nnc1SCC(=O)NCCc1ccccc1 | -7 | 2 | 3 | 4 | .
CCC(CC)CN1CCN=C1Nc1ccccc1 | 10 | -1 | 3 | 7 | .
CC(=O)c1ccc(Oc2ccc(C(C)=O)cc2)cc1 | -1 | 0 | -4 | -2 | .
Cc1cccc(NC(=O)CS(=O)(=O)c2cn(C)c3ccccc23)c1C | -1 | 17* | -4 | 5 | 0
Cc1ccc(SCc2nc(-c3cccnc3)no2)cc1 | 1 | 21* | 3 | 2 | 0
COc1ccc(N2CCN(C(=O)CN3C(=O)NC(C)(C4CC4)C3=O)CC2)cc1 (stereo not drawn) | 4 | -5 | 1 | 2 | .
O=C(CCCOc1ccccc1)N1CCN(S(=O)(=O)c2cccc(F)c2)CC1 | -6 | -1 | 0 | -1 | .
Cc1cc(N)ccc1-n1nc2ccccc2n1 | 0 | -1 | 2 | 17 | .
CCC(=O)NCCc1nc(-c2ccccc2)no1 | -2 | 986* | 0 | 3 | 716
Cc1cccc(C)c1NC(=O)CN(C)C(=O)c1ccc(-c2cccc(C(F)(F)F)c2)o1 | 22 | 1 | 6 | 12 | .
NC(=O)CC(NC(=O)Cc1ccc(Br)cc1)c1ccc(NCCN2CCCCC2)c([N+](=O)[O-])c1 (stereo not drawn) | 2 | -1 | 2 | -16 | .
COc1ccc(CCNC(=O)c2nnn(-c3ccc4c(c3)OCCO4)c2N)cc1OC | 10 | 7.6* | 2 | -9 | 1
CS(=O)(=O)N1CCN=C1SCc1ccccc1 | 4 | 0 | 2 | -6 | .
Cn1cccc1C(=O)C(=O)Nc1ccccc1C(F)(F)F | -2 | i | 1 | 6 | .
COc1ccc(OCc2nnc3n2N=C(c2ccc(OC)cc2)CS3)cc1 | 3 | 27 | 4 | 1 | 3
CC12CCC(=O)N1C(C(=O)NNC(=O)COc1ccc(Br)cc1)CS2 (stereo not drawn) | 1 | 12 | 2 | -7 | 0
SMILES | CCHFV vOTU inh | Vc quorum ag-1 | Mtb FBA inh | GDH-TPI counter | Vc quorum ag-2
O=C(COC(=O)/C=C/c1ccccc1)NC1CCCC1 | 8 | 529* | 0 | 4 | 476
CCOC(=O)N(C)[C@H]1C[C@H]2c3[nH]c4c(-c5cccc(C)c5)cccc4c3CCN2C[C@H]1[C@H](C)O | 3 | . | . | . | .
COc1cccc(/C=N/Nc2nc3ccccc3[nH]2)c1OC | 11 | 0 | -1 | 14 | .
CCNC(=O)OCc1cn(-c2ccccc2)nn1 | -7 | + | 2 | -2 | i
O=C(CN1CCN(c2ccc(F)cc2)CC1)Nc1cc(C(F)(F)F)ccc1Cl | 4 | 25* | -1 | 13 | 1
Cn1c(CCN2CCCCC2)nc2cc(NS(=O)(=O)c3ccc(F)cc3)ccc21 | 5 | i | 5 | 7 | .
CN1/C(=C\C(=O)CSc2ncn[nH]2)C(C)(C)c2ccccc21 | 2 | i | -3 | 23 | .
Cc1ccc(C(=O)N(C)CC(=O)Nc2ccc(N3CCOCC3)cc2)s1 | 1 | 14 | -3 | 3 | 100
CC(C)Cc1cc(C(=O)NCc2cccs2)no1 | -1 | 1 | 0 | -1 | .
Cc1cc2oc(=O)cc(-c3ccccc3)c2c(C)c1-c1ccc(C#N)cc1 | 16 | 12 | 1 | 4 | 0
Cc1cc2oc(=O)cc(CN(C)Cc3cccc(F)c3)c2cc1C | -14 | 0 | -9 | 4 | .
CCCn1nc(C(=O)OCC(=O)Nc2cccc(S(N)(=O)=O)c2)c2ccccc2c1=O | -3 | 4 | 7 | -5 | .
CCCOc1ccc(N2C(=O)CC(N(CCc3ccc(OC)cc3)C(=O)/C=C/C(=O)O)C2=O)cc1 (stereo not drawn) | -10 | 0 | 3 | 4 | .
O=C(CSc1nc(-c2ccccc2)cc(=O)[nH]1)Nc1ccc(Br)cc1 | -9 | 1 | 2 | 1 | .
O=C(NCc1nc(-c2ccccc2)no1)c1cccs1 | 3 | 179* | -1 | -3 | 45
CC1CN(C(=O)C(Sc2ccccc2)c2ccccc2)CC(C)O1 (stereo not drawn) | -11 | i | -8 | -12 | .
COC(=O)c1cc(Br)ccc1OC(=O)c1cccnc1 | 10 | 17* | -3 | -2 | 0
Cc1nn(-c2ccccc2)c(C)c1NC(=O)COC(=O)c1cccc(OC(F)F)c1 | 12 | 26 | 1 | -3 | 0
Oc1ccc(-c2cn3c(n2)SCC3)cc1 | -2 | 17* | 4 | 3 | 0
CCCNC(=O)COC(=O)/C=C/c1ccco1 | -5 | + | 2 | 14 | i
Clc1ccc(-c2csc(NCC3CCCO3)n2)cc1 (stereo not drawn) | 0 | . | . | . | .
C/C(=N\NC(=O)c1ccc(NS(=O)(=O)c2cccs2)cc1)c1ccccc1 | 7 | 0 | 2 | 16 | .
CC(C)(C)NC(=O)C[C@H]1C[C@H](C(=O)N2CCCCC2)[C@@]2(C)c3[nH]c4cc(-c5ccco5)ccc4c3CCN2C1=O | -8 | 0 | 21 | 3 | .
COc1ccc(Cc2nnc(NC(=O)C3CC(=O)N(c4ccccc4C)C3)s2)cc1OC (stereo not drawn) | -3 | 9 | -1 | -1 | 1
O=C(Cn1cccc1C(=O)c1ccccc1)NCCN1CCCCCC1 | -10 | 12 | -1 | 7 | 0
CCOc1ccccc1CNS(=O)(=O)c1ccc(-c2cnc(C3CC3)o2)cc1 | 18 | -2 | -1 | 8 | .
O=C(NN1C(=O)c2ccccc2NC12CCCCC2)c1ccccc1 | -27 | 0 | 6 | -5 | .
CCC1C(=O)NCCN1C(=O)CCc1nnc(CCc2ccc(OC)cc2)o1 (stereo not drawn) | 4 | 11 | -2 | 1 | 0
